The record followed here is PubChem BioAssay (NCATS).

The structures appear in SMILES notation.

A short description of this assay: High-throughput drug toxicity screening in the BPDCN cell line Cal-1 (AID 1224825). As to conditions: Cal-1 BPDCN cell viability, qHTS; at 45.8 µM (top of the series). The text has this: Blastic plasmacytoid dendritic cell neoplasm (BPDCN) is a rare, aggressive and largely incurable hematologic malignancy originating from plasmacytoid dendritic cells (pDCs). Although an initial response to chemotherapy is common, BPDCN prognosis is extremely poor and most patients relapse with drug-resistant disease leading to a median overall survival of ~1 year after diagnosis. To explore novel potential therapeutic strategies in BPDCN, we performed a high-throughput drug toxicity screening in BPDCN cell liens, using of a library of 1,912 small molecules, enriched for compounds that are either approved or in early stages of development for cancer therapy.
A total of 500 exponentially growing Cal-1 cells were seeded per well in 5 uL of media (RPMI + Glutamine, without phenol red plus10% FBS and 1X Pen/Strep) into 1536-well solid white high base tissue culture treated Greiner One Bio Plates (789173-F), using a multidrop combi dispenser and a small sterile cassette. Compounds and controls totaling 23nL per well (negative control DMSO and positive control 9.2 uM Bortezomib-final) were immediately added to the plates using a 1536 head pin tool from Kalypsys. The plates were then covered with stainless steel gasket lids from Kalypsys and incubated for 48 hours at 37C under 95% relative humidity with 5% CO2. After 48 hours, the plates were removed and allowed to reach room temperature before 3 uL of Cell Titer Glo reagent (Promega) were added using an Aurora Flying Reagent Dispenser Bioraptor. The plates were then spun at 1000 rpms to remove bubbles and incubated for 15 minutes at room temperature before reading on a ViewLux using a luminescent filter with a 10 second exposure. The relative luciferase units were used to calculated percent activity using DMSO as 100% and Bortezomib as 0%.
Background: In qHTS, concentration-response curves come from the screen itself.
Regarding `Cn1cc(C2=C(c3cn(C4CCN(Cc5ccccn5)CC4)c4ccccc34)C(=O)NC2=O)c2ccccc21`, the viability (% of control) is 14.5%.

`C=C(C)[C@H]1Cc2c(ccc3c2O[C@@H]2COc4cc(OC)c(OC)cc4[C@@H]2C3=O)O1`: the viability (% of control) was 11.5%.

Turning to `CN1CCN(C(=O)O[C@H]2c3nccnc3C(=O)N2c2ccc(Cl)cn2)CC1`, the viability (% of control) is 135%.

As for `COc1ccc(C(CN(C)C)C2(O)CCCCC2)cc1` (stereo not drawn), the viability (% of control) was found to be 107%.

In the case of `CC1=C2C[C@@H]3[C@@H](CC=C4C[C@@H](O)CC[C@@]43C)[C@@H]2CC[C@]12O[C@H]1C[C@H](C)CN[C@H]1[C@H]2C`, the viability (% of control) amounted to 116%.

Consider `Cc1sc2c(c1C)C(c1ccc(Cl)cc1)=N[C@@H](CC(=O)OC(C)(C)C)c1nnc(C)n1-2`, for which the viability (% of control) stood at 2.41%.

Consider `Cc1cc(SCc2sc(-c3ccc(C(F)(F)F)c(F)c3)nc2C)ccc1OCC(=O)O`, for which the viability (% of control) came out at 109%.

`N[C@@H](Cc1ccc(N(CCCl)CCCl)cc1)C(=O)O`: the viability (% of control) was 4.8%.

In the case of `NCC1(CC(=O)O)CCCCC1`, the viability (% of control) stood at 104%.

As for `CNC(=O)N1N=C(c2ccc(N)cc2)c2cc3c(cc2CC1C)OCO3` (stereo not drawn), the viability (% of control) was 9.51%.

Consider `Fc1ccc(C(OCCN2CCN(CCCc3ccccc3)CC2)c2ccc(F)cc2)cc1`, for which the viability (% of control) was 3.89%.

For `C[C@@H]1O[C@@H](O[C@H]2C[C@@H](O)[C@]3(CO)[C@H]4[C@H](O)C[C@]5(C)[C@@H](C6=CC(=O)OC6)CC[C@]5(O)[C@@H]4CC[C@]3(O)C2)[C@H](O)[C@H](O)[C@H]1O`, the viability (% of control) was found to be 3.79%.

For the compound `O=c1[nH]c2ccccc2n1CCCN1CCC(n2c(=O)[nH]c3cc(Cl)ccc32)CC1`, the viability (% of control) came to 61.6%.

With `CC(C)CC(N(C)C)C1(c2ccc(Cl)cc2)CCC1` (stereo not drawn), the viability (% of control) is 105%.

In the case of `O=C1CC[C@@]2(O)[C@H]3Cc4ccc(O)c5c4[C@@]2(CCN3CC2CC2)[C@H]1O5`, the viability (% of control) is 62%.

On to `C#CCN(C)[C@H](C)Cc1ccccc1`, for which the viability (% of control) stood at 105%.

As for `CCCC(C)(COC(N)=O)COC(=O)NC(C)C` (stereo not drawn), the viability (% of control) is 110%.

With `CNC(=O)c1ccc(N2C(=S)N(c3ccc(C#N)c(C(F)(F)F)c3)C(=O)C23CCC3)cc1F`, the viability (% of control) was 7.78%.

Regarding `COC[C@@H](NC(C)=O)C(=O)NCc1ccccc1`, the viability (% of control) came out at 115%.

As for `C[C@@H]1[C@@H](C(=O)C[C@H]2O[C@@H]3O[C@]4(C)CC[C@@H]5[C@H](C)CC[C@@H]([C@H]2C)[C@@]35OO4)O[C@@H]2O[C@]3(C)CC[C@H]4[C@H](C)CC[C@@H]1[C@@]24OO3`, the viability (% of control) was determined as 7.82%.

For `CN(C)CCc1ccc(O)cc1`, the viability (% of control) is 108%.

As for `CNCC(O)c1ccc(O)cc1` (stereo not drawn), the viability (% of control) amounted to 114%.

Regarding `COC1(CS(=O)c2ccccc2)CCN(CCc2c[nH]c3ccc(F)cc23)CC1` (stereo not drawn), the viability (% of control) is 80.6%.

With `O=C(O)C(=O)c1cn(Cc2ccccc2)c2ccc(-c3ccc(OC(F)(F)F)cc3)cc12`, the viability (% of control) is 118%.

Take `CC(O)(CS(=O)(=O)c1ccc(F)cc1)C(=O)Nc1ccc(C#N)c(C(F)(F)F)c1` (stereo not drawn): the viability (% of control) turned out to be 3.75%.

On to `COc1ccc2c(c1OC)CN1CCc3cc4c(cc3C1C2)OCO4` (stereo not drawn), for which the viability (% of control) was 62.2%.

As to `CN(C)CCN(C)CCc1ccc(Cl)c(Cl)c1`, the viability (% of control) was 92.7%.

Take `Cc1cccc(C)c1NC(=O)CN1CCCC1=O`: the viability (% of control) stood at 110%.

Regarding `C[C@@H]1[C@@H](CC(C[C@H]2O[C@@H]3O[C@]4(C)CC[C@@H]5[C@H](C)CC[C@@H]([C@H]2C)[C@@]35OO4)C[S+](=O)([O-])c2ccc(COC(=O)N(C)C)cc2)O[C@@H]2O[C@]3(C)CC[C@H]4[C@H](C)CC[C@@H]1[C@@]24OO3` (stereo partly drawn), the viability (% of control) is 13.4%.

Take `CN(C)[C@@H]1C(=O)C(C(N)=O)=C(O)[C@@]2(O)C(=O)C3=C(O)c4c(O)cccc4[C@@](C)(O)[C@H]3C[C@@H]12`: the viability (% of control) turned out to be 83.2%.

Regarding `O=P1(NCCCl)OCCCN1CCCl` (stereo not drawn), the viability (% of control) was determined as 20.1%.

As to `COc1ccc(C(=O)c2c(C)n(CCN3CCOCC3)c3ccccc23)cc1`, the viability (% of control) turned out to be 101%.

`Cn1c(CCCC(=O)O)nc2cc(N(CCCl)CCCl)ccc21`: the viability (% of control) is 6.62%.
